Experimental data from PubChem BioAssay (NCI).
This is part of a sample that, as a whole, favours compounds with a hit. Of some 83,000 tested, about 20% had one in any assay.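 In brief: 96-well plates, 48 h treatment, single concentration, percent growth endpoint.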 Values without a mark were called inactive. Active and inactive are the calls of the source.

What follows are compounds tested on A549/ATCC NSCLC (assay: NCI-60 one-dose screen, 48 h (100 = growth as untreated, 0 = no growth, -100 = all killed)). Conditions: 10 µM unless noted.
Method: Growth inhibition of the A549/ATCC human Non-Small Cell Lung tumor cell line is measured as a screen for anti-cancer activity. Cells are grown in 96 well plates and exposed to the test compound for 48 hours. Compounds are tested at a single concentration, which is 10^-5 M for most compounds. The reported endpoint is percent growth (GI% or GIPRCNT), where numbers from 0 - 100% represent growth inhibition, and numbers from -100% - 0 represent cell death. For example, a value of 40 represents 60% growth inhibition. A value of 0 means no net growth occurred over the course of the experiment. A value of -40 indicates 40% of cells at the beginning of the experiment died by the end of the experiment. A value of -100 means all cells are dead at the end of the experiment.
NCI-60 Human Tumor Cell Lines Screen was performed using the standard one-dose NCI protocol, which is described in more detail at https://dtp.cancer.gov/discovery_development/nci-60/default.htm.
Compounds with GIPRCNT values below 10 were considered active. Activity score was based on GIPRCNT using the following formula: […]
Score is 0 for GIPRCNT values of 100 or above, 50 for GIPRCNT values of 0, and 100 for GIPRCNT values of -100.
In the case of `O=[N+]([O-])c1ccc(/C=N\Nc2ccccc2)cc1`, the growth is reported as 57.7%.
In the case of `Cn1cc(-c2csc(-c3c[nH]c4ccccc34)n2)c2cccnc21`, the growth is reported as 40.3%.
In the case of `CC(=O)OC(C)COc1ccc(-c2ccccc2)cc1` (stereo not given), the growth is reported as 54.9%.
`Cc1ccc(Cc2cnc(NC(=O)/C=C/c3cccc(C)c3)s2)cc1` was tested, and the growth was 16.1%.
Compound `NC1=NN=C2N(N)C(=O)c3cnn(-c4ccccc4)c3N2c2nc(-c3ccccc3)cc(-c3ccccc3)c21` has a growth of 100%.
`Cc1cc(N2CCCCC2)nc(N(CCCNc2ccnc3cc(Cl)ccc23)Cc2ccco2)n1` gave a growth of 18.4%.
For `Cc1cc(N(CCNc2ccnc3cc(Cl)ccc23)Cc2ccco2)nc(Cl)n1`, the growth was -55.8% (active).
With `COc1cc(-c2nc(-c3ccccc3)c(-c3ccccc3)[nH]2)cc(OC)c1O` the growth was -30.9% (active).
In the case of `Cc1ccc(N(CC(=O)Nc2ccc(S(=O)(=O)NC3CCN(C)CC3)cc2)S(=O)(=O)c2ccc(Cl)cc2)cc1`, the growth is reported as 69.2%.
`CC[C@]12C=CCN3CC[C@@]4(c5cc([C@H]6CCC(=O)N6)c(OC)cc5N(C)[C@H]4[C@@](O)(C(=O)OC)[C@@H]1OC(C)=O)[C@@H]32` showed a growth of 100% [2.5 µM].
In the case of `COc1cc2nc(Cl)nc(Nc3cccc(C(=O)/C=C/c4ccc(F)cc4)c3)c2cc1OC`, the growth is reported as 70.2%.
`OCC(CO)(CCl)CCl` gave a growth of 76.7%.
`CN1CCN(c2nc(-c3cccc4ccccc34)nc3sc4c(c23)CCCCCC4)CC1` showed a growth of 95.5%.
In the case of `NC1=C(C/C(N)=N\O)C(c2ccccc2Cl)c2c(ccc3ccccc23)O1` (stereo not given), the growth is reported as 87.3%.
With `Cc1ccc(S(=O)(=O)Nc2ccc(-c3cc(-c4cccc(F)c4)c(C#N)c(N)n3)cc2)cc1` the growth was 33%.
In the case of `O=C(NC(Cc1cn(Cc2ccccc2)cn1)C(=O)O)OCC1c2ccccc2-c2ccccc21` (stereo not given), the growth is reported as 104%.
`Cc1nn(-c2ccc(Br)cc2)c2nc3[nH]c(=O)[nH]c(=O)c3nc12` was tested, and the growth was 102%.
Compound `COc1ccc2c(c1)c(-c1nc(-c3c[nH]c4ncccc34)cs1)cn2C` has a growth of 81.7%.
With `O=C(NC1=CC(=O)c2ccccc2C1=O)c1ccccc1` the growth was 23.8%.
With `COc1ccc(C2NC(=O)Nc3ccccc32)c(OC)c1` (stereo not given) the growth was 98.4%.
In the case of `C/C(=N\Nc1cc(C)c2cc(C)ccc2n1)c1ccccn1`, the growth is reported as 1.9% (active).
With `Oc1cccc2ccc(N/N=C/c3cc(CN4CCCCC4)c(O)c4ncccc34)nc12` the growth was -10.3% (active).
`O=S(=O)(NCCNc1cc(-c2cn(-c3ccccc3)nc2-c2cccc(O)c2)ccn1)c1ccc(C(F)(F)F)cc1` gave a growth of 41.6%.
In the case of `O=c1[nH]c(=S)[nH]c2nc[nH]c12`, the growth is reported as 99.1%.
Compound `Cc1cc(N2CCCC2)nc(N(CCNc2ccnc3cc(Cl)ccc23)Cc2ccco2)n1` has a growth of 48%.
With `CCCCC(=O)OC1CCCCC1C` (stereo not given) the growth was 72.3%.
Compound `Cn1cc(-c2csc(-c3cn(CCN)c4ccccc34)n2)c2cccnc21` has a growth of 40%.
For `O=C1CCC/C=C\C[C@H]2C=C(Cl)C(=O)/C2=C/C[C@H](CCCCC(F)(F)F)OC(=O)CCC/C=C\C[C@H]2C=C(Cl)C(=O)/C2=C/C[C@H](CCCCC(F)(F)F)O1`, the growth was -44.5% [7.5 µM] (active).
With `Cn1c(=O)c2c(ncn2CCC(=O)Nc2ccc(F)cc2)n(C)c1=O` the growth was 89.5%.
`C=C(C)[C@@H]1CC[C@]2(/C=N/Nc3ccncc3)CC[C@]3(C)[C@H](CC[C@@H]4[C@@]5(C)CCCNC(C)(C)[C@@H]5CC[C@]43C)[C@@H]12` gave a growth of 78%.
For `Cc1ccc(C)c2c1CCC2C(C)C` (stereo not given), the growth was 87.2%.
`COC(=O)CCCCCn1c2ccccc2c2c3c(c4c5ccccc5[nH]c4c21)C(=O)N(O)C3=O` showed a growth of 80.3%.
Compound `CC(=O)OC[C@]12CC[C@@H](/C(C)=N/O)[C@@H]1[C@H]1CC[C@@H]3[C@@]4(C)CCCNC(C)(C)[C@@H]4CC[C@@]3(C)[C@]1(C)CC2` has a growth of 64.6%.
For `COc1cccc(-c2nn(-c3ccccc3)cc2-c2ccnc(NCCNS(=O)(=O)c3ccc(C(F)(F)F)cc3)c2)c1`, the growth was 14.2%.
With `Cc1csc(Nc2nc(-c3cccc(Br)c3)nc(C(Cl)(Cl)Cl)n2)n1` the growth was 5.62% (active).
With `Brc1cnc2[nH]cc(-c3nnc(-c4ccccc4)o3)c2c1` the growth was 81.2%.
`Cn1cc(-c2csc(-c3cn(C(=O)OC(C)(C)C)c4ccc(Br)cc34)n2)c2cccnc21` was tested, and the growth was 78.5%.
In the case of `CC1(C)[C@@H](O)CC[C@]2(C)[C@H]3CC[C@@H]4[C@H]5[C@H](C(=O)/C=C/c6ccc(C(F)(F)F)cc6)CC[C@]5(CO)CC[C@@]4(C)[C@]3(C)CC[C@@H]12`, the growth is reported as 47.8%.
`COc1ccc(-c2nc3ncccn3c2-c2nc3ccc(Br)cc3[nH]2)cc1` was tested, and the growth was 84.9%.
For `O=C1C=Cc2ncccc2C1=O`, the growth was 105%.
